From PubChem BioAssay (NCATS)
Active and inactive are the calls of the source. The call rests on the fitted dose curve.

How the values were obtained:
Experiment in all cases: Confirmatory Screen for Target Class Profiling of Small Molecule Inhibitors of Methyltransferases (AID 1745852); on activity change, negative = inhibition: on the % scale 0 is the no-effect control and ±100 the full control effect
[1] = biological target: Catechol O-methyltransferase (Homo sapiens) (UniProt P21964); details: MTase-Glo luminescence, SAH detection, recombinant enzyme; measured here: COMT max response; stronger effect = lower value
[2] = biological target: Guanidinoacetate N-methyltransferase (Homo sapiens) (UniProt Q14353); details: MTase-Glo luminescence, SAH detection, recombinant enzyme; activity change, negative = inhibition: at 57.3 µM (top of the series) unless noted; series mostly up to 57.3 µM
[3] = biological target: Nicotinamide N-methyltransferase (Homo sapiens) (UniProt P40261); details: MTase-Glo luminescence, SAH detection, recombinant enzyme; measured here: NNMT max response; stronger effect = lower value
[4] = biological target: Phenylethanolamine N-methyltransferase (Homo sapiens) (UniProt P11086); details: MTase-Glo luminescence, SAH detection, recombinant enzyme; measured here: PNMT max response; stronger effect = lower value
Potency means the concentration at half of the fitted maximal effect.

Sequence of Catechol O-methyltransferase (Homo sapiens) (P21964 whole entry, looked up): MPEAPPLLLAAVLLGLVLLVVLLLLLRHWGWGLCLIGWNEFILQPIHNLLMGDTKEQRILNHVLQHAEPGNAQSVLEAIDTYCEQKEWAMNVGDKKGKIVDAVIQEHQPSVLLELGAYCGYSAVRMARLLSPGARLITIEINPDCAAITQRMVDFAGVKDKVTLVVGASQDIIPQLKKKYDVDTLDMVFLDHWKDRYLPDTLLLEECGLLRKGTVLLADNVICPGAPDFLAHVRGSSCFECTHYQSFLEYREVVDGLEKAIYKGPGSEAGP
Sequence of Phenylethanolamine N-methyltransferase (Homo sapiens) (P11086 whole entry, looked up): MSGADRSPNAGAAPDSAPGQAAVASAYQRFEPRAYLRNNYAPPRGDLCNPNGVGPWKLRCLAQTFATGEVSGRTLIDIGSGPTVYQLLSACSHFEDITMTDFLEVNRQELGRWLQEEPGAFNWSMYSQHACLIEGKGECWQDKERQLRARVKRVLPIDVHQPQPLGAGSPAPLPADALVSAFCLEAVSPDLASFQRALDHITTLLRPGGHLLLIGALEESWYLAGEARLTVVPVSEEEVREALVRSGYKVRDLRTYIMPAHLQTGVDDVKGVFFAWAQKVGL
Sequence of Nicotinamide N-methyltransferase (Homo sapiens) (P40261 whole entry, looked up): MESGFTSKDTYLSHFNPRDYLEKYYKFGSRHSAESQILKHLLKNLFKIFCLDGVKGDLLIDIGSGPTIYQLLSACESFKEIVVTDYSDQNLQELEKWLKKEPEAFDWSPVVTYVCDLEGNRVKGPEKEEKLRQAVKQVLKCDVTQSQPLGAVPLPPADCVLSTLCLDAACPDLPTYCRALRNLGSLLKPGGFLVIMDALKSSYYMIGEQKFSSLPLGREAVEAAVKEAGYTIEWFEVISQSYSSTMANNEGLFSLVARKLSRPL

Row | SMILES | activity [1] [%] | activity change, negative = inhibition [2] | activity [3] [%] | activity [4] [%] | Potency [2]
1 | CC(C)Cn1c(=O)c2ccccc2n2c(CCC(=O)N3CCN(Cc4ccccc4)CC3)nnc12 | 0.0224 | 2.81% | -55.9 | -3.34 | 
2 | CC(C)c1nccn1CCCNc1nc(-c2ccncc2)nc2c1cnn2C | -28.8 | -15.2% | -20.9 | -44.2 | 
3 | COC(=O)c1cc2n(n1)CC(C)(C(=O)NC1CCC(C)CC1)N(Cc1ccc(OC)cc1OC)C2=O (centres undefined) | -11.6 | -7.55% | -66.9 | -13.3 | 
4 | COc1ccc(S(=O)(=O)N2CCC(n3c(=O)[nH]c4ccccc43)CC2)cc1 | -23.2 | -12% | -15.3 | -23.9 | 
5 | COc1cccc2c1OCCCN(c1cc(C3CC(O)C3)nc(N)n1)C2 (centres undefined) | 5.04 | 6.51% | 3.54 | 4.23 | 
6 | O=C(NCc1cccc(F)c1)c1nc2c(o1)CCN(CC1CCCC1)CC2 | 5.53 | 18.3% [at 85.7 µM] | 5.46 | -10.1 | 
7 | CC(C)NC(=O)c1ccccc1OCC1CCCN(Cc2cn(C)c3ccccc23)C1 (centres undefined) | 8.45 | 14.4% | 4.67 | 10.4 | 
8 | COc1cccc(CN2CCCC3(CCN(c4cc(C)nc(N)n4)C3)C2)c1OC (centres undefined) | -4.01 | -7.75% | -4.87 | -3.6 | 
9 | CCCC1c2cccn2CCN1C(=O)Nc1ccc(OC)cc1 (centres undefined) | -6.82 | -3.73% | -13.3 | -7.43 | 
10 | CC(C)c1ccc(NC(=O)Cn2c(=O)oc3cc(S(=O)(=O)NCc4ccccc4)ccc32)cc1 | 0 | 0% | -3.77 | 0 | 
11 | CCOCCCN1C(=O)c2cc3c(OC)ccc(OC)c3n2CC1(C)C(=O)NC1CCCCC1 (centres undefined) | -8.08 | -4.76% | -17.7 | -10.4 | 
12 | Cn1c(=O)n(C)c2cc(S(=O)(=O)Nc3ccc(-c4nnc(-c5ccccc5)o4)c(Cl)c3)ccc21 | -28.6 | -7.85% | -40.4 | -17.1 | 
13 | Cc1c(C(=O)O)ccc2c1N[C@@H](c1cccc(C(F)(F)F)c1)[C@H]1CC=C[C@@H]21 | -4.24 | -0.164% | -5.85 | -7.15 | 
14 | c1ccc(-c2cc3c(cn2)NCCN(Cc2ccccn2)C3)cc1 | 1.39 | 3.72% [at 85.7 µM] | -8.79 | -1.82 | 
15 | O=C(Nc1ccc2ncnc(N3CCCCC3)c2c1)c1cc(F)ccc1F | -70.5 |  | -79.2 | -80.3 | 21.5 µM (active)
16 | NC(=O)C1(N2CCCCC2)CCN(c2nc3c(S(=O)(=O)c4ccccc4)nnn3c3ccccc23)CC1 | -1.9 | 0% | -8.86 | -8.88 | 
17 | Cc1ccc2c(c1)c(-n1cccc1)c1n2CC(C)(C(=O)NC2CCCCC2)N(Cc2ccccn2)C1=O (centres undefined) | 4.89 | 0.484% | -16.5 | 0 | 
18 | CN(C)CC1(O)CCC2(CCN(C(=O)c3cccn3C)CC2)CC1 | 7.38 | 3.21% | 3.1 | 9.04 | 

Row | SMILES | activity [1] [%] | activity change, negative = inhibition [2] | activity [3] [%] | activity [4] [%] | Potency [2]
19 | COc1ccc(CCNC(=O)c2ccc3c(=O)nc4c(-c5ccccc5)n[nH]n4c3c2)cc1OC | -11.8 |  | -10.5 | -12.5 | 0.0961 µM (active)
20 | CCNc1nccc(N2CCC(CC(=O)N3CCN(c4ccccc4F)CC3)CC2)n1 | 6.4 | 4.58% | 2.88 | 5.27 | 
21 | O=C(Cn1c(=O)oc2cc(S(=O)(=O)N3CCCC3)ccc21)Nc1cccc(Cl)c1 | -1.16 | 0% | 4.81 | -49.8 | 
22 | O=C(NCc1ccc2c(c1)OCO2)c1sc(=S)n2c1[nH]c(=O)c1ccccc12 | -46.4 |  | -20.7 | -48.8 | 27.1 µM (active)
23 | COc1ccc(-c2[nH]nc3ncc(C(=O)N4CCC(c5ccccc5)CC4)nc23)c(C)c1 | -39.6 | -20.4% [at 85.7 µM] | -23.9 | -53.6 | 
24 | COc1ccc2c(c1)C(CN1CCN(c3ccc4oc(C(=O)O)cc4c3Cl)CC1)=CC(C)(C)CO2 | -4.38 | 0.273% | -9.6 | 3.5 | 
25 | Cc1cnc(C2CCC2)n1C1CCN(C(=O)CCC2CCCC2)CC1 | -8.04 | -7.84% | -13.3 | -7.48 | 
26 | COC(=O)c1ccc(C)c2c1C1C=CCC1[C@@H](c1ccc(C(=O)O)cc1)N2 (some centres undefined) | -11.4 | -1.6% | -8.29 | -3.22 | 
27 | O=C(N[C@H](C1CCNCC1)C1CC(O)C1)c1ccc2nccnc2c1 (some centres undefined) | -0.82 | 1.16% | 10.8 | 3.61 | 
28 | c1ccc(-c2cc3c(cn2)NCCN(CC2CC2)C3)cc1 | 8.66 | 7.08% [at 114 µM] | 4.63 | 6.73 | 
29 | CC(=O)Nc1cccc(-c2cc3c(cn2)CN(Cc2ccccc2)CCN3)c1 | -2.16 | 0.249% [at 85.7 µM] | -13 | -14.8 | 
30 | Cn1ccc(Nc2cc3c(cn2)CN(CCc2ccccc2)CCN3)n1 | -0.459 | -0.578% [at 85.7 µM] | -5.86 | -38.8 | 
31 | CC1CCCCN1CCCNC(=O)Cn1ccc2cc(S(=O)(=O)N3CCCCC3)ccc21 (centres undefined) | 1.36 | 0% | 0.0396 | -0.622 | 
32 | CCOC(=O)C1CCCN(S(=O)(=O)c2ccc3[nH]c(=O)[nH]c3c2)C1 (centres undefined) | 2.57 | 0% | -6.43 | -50.4 | 
33 | CCCC1c2cccn2CCN1C(=O)Nc1ccc(Br)cc1 (centres undefined) | -7.6 | -4.2% | -18.3 | -12.2 | 
34 | COc1ccc(-c2cc3nc4c(c(=O)n3[nH]2)CN(C(=O)CN(C)S(=O)(=O)c2cnc[nH]2)CC4)cc1 | -19.9 |  | -27.5 | -19.5 | 21.5 µM (active)
35 | O=C(NCCc1ccc(Cl)cc1)c1ccc2c(=O)[nH]c3c(C(=O)NCC4CCCO4)sc(=S)n3c2c1 (centres undefined) | -36.2 |  | -49.4 | -36.4 | 27.1 µM (active)
36 | Cn1c(=O)n(C)c2cc(S(=O)(=O)N3CCN(C4CCCCC4)CC3)ccc21 | -4.43 | -0.234% | -8.71 | -5.99 | 
